Among the data in PubChem BioAssay (NCI) are growth values, retold here.

Test systems include NCI-H23 lung; NCI-H226 lung; NCI-H322M lung; HOP-62 NSCLC; NCI-H460 lung; HOP-92 NSCLC; NCI-H522 lung; A549/ATCC NSCLC; 786-0 renal; COLO 205 colon.
Common to all, as to experiment: NCI-60 one-dose screen, 48 h (100 = growth as untreated, 0 = no growth, -100 = all killed)
Holding throughout (details): 10 µM unless noted

About 83,000 compounds went through this panel and 20% of them were active in at least one assay; those are over-represented in the sample as a whole.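 48-hour exposure, single concentration, 96-well plates; percent growth endpoint where 0 means no net growth. Active: below 10.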 Active and inactive are the calls of the source.

As for `O=S(=O)(NCCNc1nccc(-c2c(-c3cccc(O)c3)nc3occn23)n1)c1ccc(C(F)(F)F)cc1`, the growth with NCI-H23 lung was 102% (inactive); with NCI-H226 lung, 106% (inactive); with NCI-H322M lung it was 108% (inactive); with HOP-62 NSCLC it was 107% (inactive); in the assay on NCI-H460 lung, 94.9% (inactive); with HOP-92 NSCLC, 92.6% (inactive). Besides, the growth in the assay with NCI-H522 lung is 94.6% (inactive); in the assay on A549/ATCC NSCLC it was 94.8% (inactive); with 786-0 renal, 101% (inactive); with COLO 205 colon it was 44.1% (inactive).

On to `O=c1c2c(c(=O)n1O)c1c3ccc[nH]c3nc1c1nc3[nH]cccc3c12`, for which the growth in the assay on NCI-H23 lung was 86.7% (inactive); in the assay with NCI-H226 lung, 87.1% (inactive); in the assay with NCI-H322M lung, 91% (inactive); in the assay on HOP-62 NSCLC, 83% (inactive); in the assay on NCI-H460 lung, 93.1% (inactive); in the assay on HOP-92 NSCLC it was 80.1% (inactive). Further, the growth in the assay on NCI-H522 lung is 55% (inactive); in the assay with A549/ATCC NSCLC, 79.4% (inactive); in the assay on 786-0 renal, 87.5% (inactive); in the assay with COLO 205 colon it was 94.9% (inactive).

Take `Cc1c(C)c([N+](=O)[O-])c(C)c([N+](=O)[O-])c1C`: the growth with NCI-H23 lung is 116% (inactive); with NCI-H226 lung it was 108% (inactive); with NCI-H322M lung, 115% (inactive); in the assay on HOP-62 NSCLC it was 121% (inactive); in the assay with NCI-H460 lung, 112% (inactive); in the assay on HOP-92 NSCLC, 79.2% (inactive). Further, the growth with NCI-H522 lung was 77.2% (inactive); with A549/ATCC NSCLC, 98.2% (inactive); with 786-0 renal it was 95.4% (inactive); in the assay with COLO 205 colon, 122% (inactive).

Regarding `O=S(=O)(NCCNc1nccc(-c2c(-c3cccc(F)c3)nc3sccn23)n1)c1ccc(Cl)cc1`, the growth in the assay on NCI-H23 lung was 74.9% (inactive); in the assay with NCI-H226 lung, 49.3% (inactive); in the assay on NCI-H322M lung, 65.5% (inactive); with HOP-62 NSCLC it was 82.6% (inactive); in the assay on NCI-H460 lung it was 30.1% (inactive); in the assay with HOP-92 NSCLC, 76.6% (inactive). The growth is 68.2% (inactive) in the assay with NCI-H522 lung, 32.1% (inactive) in the assay with A549/ATCC NSCLC, 51.3% (inactive) with 786-0 renal and 40% (inactive) with COLO 205 colon.

Consider `Cc1ccc(-n2cc(-c3ccccc3)c3c2N=NN2CCN=C32)cc1`, for which the growth with NCI-H23 lung was 93.1% (inactive); in the assay on NCI-H226 lung, 82.3% (inactive); with NCI-H322M lung, 97.4% (inactive); with HOP-62 NSCLC, 97.4% (inactive); in the assay with NCI-H460 lung, 104% (inactive); with HOP-92 NSCLC, 102% (inactive). The growth was 90.2% (inactive) in the assay with NCI-H522 lung, 105% (inactive) with A549/ATCC NSCLC, 99.3% (inactive) in the assay on 786-0 renal and 120% (inactive) in the assay on COLO 205 colon.

Turning to `O=C(Nc1cccc(C(=O)N2CCc3ccc(Cl)cc32)c1)c1ccco1`, the growth was 62.4% (inactive) with NCI-H23 lung; 60.2% (inactive) in the assay on NCI-H226 lung; 65.2% (inactive) in the assay on NCI-H322M lung; 42.4% (inactive) in the assay with HOP-62 NSCLC; 15.8% (inactive) in the assay with NCI-H460 lung; 74.1% (inactive) in the assay on HOP-92 NSCLC. Besides, the growth with NCI-H522 lung is 17.8% (inactive); in the assay with A549/ATCC NSCLC, 38.3% (inactive); with 786-0 renal, 40.5% (inactive); in the assay on COLO 205 colon, 27.5% (inactive).

As for `COc1ccc2c(c1)oc1c(C)c3c(c(C)c12)C(=O)N(N)C3=O`, the growth in the assay with NCI-H23 lung is 50.4% (inactive); in the assay with NCI-H226 lung, -11.6% (active); in the assay with NCI-H322M lung, 32.3% (inactive); with HOP-62 NSCLC, 14.8% (inactive); in the assay with NCI-H460 lung, 8% (active); in the assay with HOP-92 NSCLC it was 29% (inactive). Besides, the growth was 49.5% (inactive) with NCI-H522 lung, 24.1% (inactive) in the assay on A549/ATCC NSCLC, -39.6% (active) in the assay on 786-0 renal and 39.5% (inactive) in the assay with COLO 205 colon.

In the case of `Cc1cc2nc3c4cccc(O)c4n(CCN(C)C)c3nc2cc1C`, the growth with NCI-H23 lung is 32.3% (inactive); with NCI-H226 lung it was 37% (inactive); with NCI-H322M lung it was 38% (inactive); in the assay with HOP-62 NSCLC, 31.7% (inactive); with NCI-H460 lung, 9.09% (active); in the assay with HOP-92 NSCLC, 55.1% (inactive). In addition, the growth is 31% (inactive) with NCI-H522 lung, 20.4% (inactive) with A549/ATCC NSCLC, 40.4% (inactive) in the assay on 786-0 renal and 59.7% (inactive) in the assay on COLO 205 colon.

As to `O=C1NN(C(=O)c2ccccc2)C(c2ccc(Cl)c(Cl)c2)=C/C1=C\c1ccc([N+](=O)[O-])cc1`, the growth is 85.3% (inactive) in the assay on NCI-H23 lung; 88.7% (inactive) with NCI-H226 lung; 98% (inactive) with NCI-H322M lung; 101% (inactive) with HOP-62 NSCLC; 83% (inactive) with NCI-H460 lung; 3.02% (active) with HOP-92 NSCLC. The growth in the assay with NCI-H522 lung is 63.8% (inactive); with A549/ATCC NSCLC, 96.2% (inactive); with 786-0 renal it was 102% (inactive); with COLO 205 colon it was 27.9% (inactive).

Take `Cc1ccc(-n2c3c(c(-c4ccccc4)c2-c2ccccc2)C2=NCCN2C=N3)cc1`: the growth with NCI-H23 lung is 84.2% (inactive); in the assay with NCI-H226 lung, 72% (inactive); with NCI-H322M lung, 96.6% (inactive); in the assay with HOP-62 NSCLC, 97.6% (inactive); in the assay on NCI-H460 lung it was 90.9% (inactive); in the assay on HOP-92 NSCLC, 87% (inactive). For the same molecule, the growth in the assay on NCI-H522 lung was 80.2% (inactive); in the assay on A549/ATCC NSCLC, 93.7% (inactive); with 786-0 renal it was 95% (inactive); in the assay with COLO 205 colon, 101% (inactive).

On to `O=C(/C=C/c1ccc(Cl)cc1)c1ccc(NC(=O)N2CCN(c3cc4c(cc3F)c(=O)c(C(=O)O)cn4C3CC3)CC2)cc1`, for which the growth with NCI-H23 lung is 87.4% (inactive); in the assay with NCI-H226 lung, 89.4% (inactive); in the assay with NCI-H322M lung, 103% (inactive); in the assay on HOP-62 NSCLC, 106% (inactive); in the assay with NCI-H460 lung, 87.8% (inactive); in the assay on HOP-92 NSCLC, 92.9% (inactive). The growth with NCI-H522 lung is 66.9% (inactive); in the assay with A549/ATCC NSCLC, 95.8% (inactive); with 786-0 renal, 86.5% (inactive); with COLO 205 colon, 115% (inactive).

Regarding `COc1ccc2[nH]c(=O)c(CN3CCN(c4nccc(-c5ccc(Cl)cc5)n4)CC3)cc2c1`, the growth is 91.2% (inactive) with NCI-H23 lung; 94.4% (inactive) in the assay with NCI-H226 lung; 85.4% (inactive) in the assay with NCI-H322M lung; 80.1% (inactive) in the assay on HOP-62 NSCLC; 76.3% (inactive) in the assay with NCI-H460 lung; 101% (inactive) in the assay with HOP-92 NSCLC. For the same molecule, the growth was 77% (inactive) in the assay on NCI-H522 lung, 73.9% (inactive) in the assay with A549/ATCC NSCLC, 85.2% (inactive) in the assay on 786-0 renal and 95.9% (inactive) with COLO 205 colon.

For `COc1ccc2nc(-c3ccc(-c4noc(-c5cc(OC)c(OC)c(OC)c5)n4)cc3)[nH]c2c1`, the growth in the assay with NCI-H23 lung was 63.8% (inactive); with NCI-H226 lung, 86% (inactive); in the assay with NCI-H322M lung it was 101% (inactive); in the assay on HOP-62 NSCLC, 76.8% (inactive); in the assay on NCI-H460 lung, 56.3% (inactive); in the assay on HOP-92 NSCLC it was 76.2% (inactive). Moreover, the growth in the assay with NCI-H522 lung was 74.9% (inactive); with A549/ATCC NSCLC, 45.8% (inactive); in the assay with 786-0 renal, 77.8% (inactive); in the assay with COLO 205 colon, 78.4% (inactive).

For the molecule `CCN(CC)CCn1c(=O)c2cc(OC)c(OC)cc2c2ccc3cc4c(cc3c21)OCO4`, the growth in the assay with NCI-H23 lung was 19.5% (inactive); with NCI-H226 lung, 1.83% (active); with NCI-H322M lung, 41% (inactive); in the assay on HOP-62 NSCLC, 21.9% (inactive); in the assay on NCI-H460 lung it was 6.21% (active); in the assay with HOP-92 NSCLC, 52.6% (inactive). In addition, the growth in the assay on NCI-H522 lung is 34.9% (inactive); in the assay on A549/ATCC NSCLC it was 39.4% (inactive); with 786-0 renal, 11.4% (inactive); with COLO 205 colon, 30.2% (inactive).
